# Assay outcomes (PubChem)
# TEAD-YAP inh – TEAD-YAP interaction inhibition; HEK-TIYL cells, TEAD-Gal4/YAP UAS-luciferase luminescence; inhibition, % at 9.12 µM; 640,000 tested, 1.4% active; in the data active means inhibition above about 32%
# MITF inh – blocks human microphthalmia-associated transcription factor | O75030 | AlphaScreen MITF homodimerization, bead proximity signal | inhibition, % at 2.6 µM | 650,000 tested, 0.91% active | AID 1259374; in the data active means inhibition above about 50%
# FBW7 act – human FBW7 E3 ligase activation, primary screen | normalized activity (activation), % at 26.1 µM | AlphaScreen FBW7–phospho-cyclin E peptide binding, activator screen | 650,000 tested, 0.13% active | Q969H0; in the data active means normalized activity above about 1.9%;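 further: purified mutant Fbw7 with reduced substrate affinity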
# GPR151 activ – activates the human receptor GPR151; Q8TDV0; PathHunter beta-arrestin GPR151 cells, luminescence; 650,000 tested, 1% active; AID 1508602; activation, % at 11.2 µM; in the data active means activation above about 4.9%
# Target sequence (Q8TDV0 whole entry, looked up): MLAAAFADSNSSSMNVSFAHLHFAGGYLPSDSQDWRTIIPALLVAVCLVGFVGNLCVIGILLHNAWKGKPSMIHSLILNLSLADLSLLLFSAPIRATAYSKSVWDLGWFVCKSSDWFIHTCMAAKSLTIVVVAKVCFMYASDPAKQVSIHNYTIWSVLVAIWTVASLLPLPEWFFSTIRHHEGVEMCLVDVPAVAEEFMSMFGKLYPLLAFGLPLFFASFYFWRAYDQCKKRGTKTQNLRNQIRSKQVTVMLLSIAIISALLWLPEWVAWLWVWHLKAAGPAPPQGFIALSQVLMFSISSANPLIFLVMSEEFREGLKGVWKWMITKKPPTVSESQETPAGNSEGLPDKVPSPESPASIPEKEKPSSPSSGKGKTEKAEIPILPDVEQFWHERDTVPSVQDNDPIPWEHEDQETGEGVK
# A number is an active result; i = inactive. Only some compounds are listed: those with a hit (about 3.5% of all), similar ones and a draw of the others.
SMILES,TEAD-YAP inh,MITF inh,FBW7 act,GPR151 activ
O=C(Nc1nc2ccccc2n1Cc1ccccc1Cl)c1ccccc1,i,i,i,i
Cc1ccc(-n2cnc3scc(-c4ccc(C)cc4C)c3c2=O)cc1,i,i,i,i
CCC1=C[C@@H]2CN(C1)Cc1c([nH]c3ccccc13)[C@@](C(=O)OC)(c1cc3c(cc1OC)N(C)[C@H]1[C@@](O)(C(=O)OC)[C@H](OC(C)=O)[C@]4(CC)C=CCN5CC[C@]31[C@@H]54)C2,65,i,i,i
COc1ccccc1N1CCN(c2ncnc3c2cnn3-c2ccc(C)cc2C)CC1,58,i,i,i
CCOc1cc(/C=C2\SC(=O)N(CC(=O)Nc3ccc(C)cc3)C2=O)ccc1O,i,i,i,i
CCOc1ccc(OCC)c(NS(=O)(=O)c2c[nH]c(C(=O)OC)c2)c1,53,i,i,i
N#Cc1cc(-c2ccnc(Nc3cccc(NC(=O)N4CCCC4)c3)n2)ccc1N1CCCC1,45,i,i,i
Oc1ccc(Br)cc1CN1CCN(CC2CC3C=CC2C3)CC1 (stereo not given),i,i,i,i
O/C(=C\c1nc2ccccc2nc1/C=C(\O)c1ccccc1)c1ccccc1,i,i,i,i
COCC(=O)N(CC1CCCO1)c1nnc(C)s1 (stereo not given),34,i,i,i
c1ccc(COC2CCCN(Cc3nc(-c4cccs4)no3)C2)nc1 (stereo not given),i,i,i,i
C=CCNC(=S)N1CCc2cc(OC)c(OC)cc2C1,i,i,i,i
CCOC(=O)N1CCN(C(=O)c2ccc(N3CC4CC(C3)c3cccc(=O)n3C4)c(NC(=O)c3cccs3)c2)CC1 (stereo not given),i,i,i,i
CCN1C(=O)/C(=C/c2ccc(C(=O)OC)cc2)NC1=S,i,i,i,i
COc1ccccc1-n1c(=O)[nH]c2c(C(N)=O)nc(-c3cccc(O)c3)nc21,34.0,i,i,i
Cc1cc(Br)ccc1S(=O)(=O)N1CCOCC1,i,i,i,i
CCc1ccc(N(CC(=O)OC)S(C)(=O)=O)cc1,i,i,i,i
COc1ccc2nc(C)cc(Nc3ccc(Oc4ccc(Cl)cc4)c(Cl)c3)c2c1,44,i,i,i
CNC(=O)c1ccccc1Nc1cc(Nc2ccc(N3CCOCC3)cc2)ncc1C(F)(F)F,75.1,i,i,i
COc1cc(NC(=S)NC(=O)/C=C/c2ccco2)ccc1NC(=O)c1ccco1,49,i,i,i
FC(F)(F)c1cccc(CNc2nc(Oc3ccccc3)nc3c2ncn3-c2ccsc2)c1,74,i,i,i
COC(=O)c1ccc(C)c(NS(=O)(=O)c2ccc3ccccc3c2)c1,53,i,i,i
COC(=O)c1c(N)sc(C(=O)Nc2ccccc2C)c1C,i,i,i,i
COC(=O)c1c(NC(=O)c2ccc(Cl)cc2)sc2c1CCN(C(C)=O)C2,i,i,3.3,i
O=C1CN(c2ccc(S(=O)(=O)N3CCCC3)cn2)CCN1,i,i,i,i
SMILES,TEAD-YAP inh,MITF inh,FBW7 act,GPR151 activ
COc1ccc(-c2cc3nc4c(c(NCc5cccnc5)n3n2)CCC4)cc1OC,35.5,i,i,i
CN1C(C)(C)CC(NC(=O)c2ccccn2)CC1(C)C,i,i,i,i
Cc1cc(C(=O)CSc2nc(N)cc(=O)[nH]2)c(C)n1Cc1cccs1,i,i,i,i
CCN(CC)CCCn1c(-c2ccc(Br)cc2)cn2c3ccccc3nc12,i,i,2.2,i
CC1=CSC2=NC(=O)/C(=C/c3cc(C)n(-c4ccccc4F)c3C)C(=N)N12,52,i,i,i
COc1ccc(-c2noc(CN(Cc3c(C)nn(C)c3C)C(C)C)n2)c(OC)c1OC,59,i,i,i
COc1cc(=O)n2c(c1C(=O)NCCC(C)C)CCN(C/C(C)=C/c1ccccc1)CC2,i,i,i,i
Nc1nonc1-n1nnc(C(=O)N/N=C/c2cccs2)c1CN1CCc2ccccc21,i,i,i,i
O=C(Nc1ccc(Cc2ccncc2)cc1)c1ccc([N+](=O)[O-])cc1Cl,36.5,i,i,i
O=C(c1ccccc1)N1CCN(c2nc(-c3ccccc3)c3cc(Cl)ccc3n2)CC1,i,i,1.9,i
Cc1ccc(NC(=O)/N=C2/NC(=O)C(C(C)C)O2)cc1 (stereo not given),i,i,i,i
O=C(Nc1cc(C(=O)NC2CCN(Cc3ccccc3)CC2)ccc1N1CC2CC(C1)c1cccc(=O)n1C2)c1ccncc1 (stereo not given),i,i,i,i
COc1ccccc1NC(=O)N1CCC2(CC1)OCCc1c2[nH]c2ccccc12,i,i,i,i
CCC(C)c1ccccc1OCCCNCCOC (stereo not given),i,i,i,i
COc1ccc(C2(C(=O)NC(C)c3nc(-c4ccncc4)n[nH]3)CC2)cc1 (stereo not given),64,i,i,i
CCCCC(=O)Nc1ccc(-c2nc3cccnc3s2)cc1,i,i,i,i
COc1cccc(-c2cc(C(=O)N3CCCC3)no2)c1,38,i,i,i
COc1cc(C(=O)N/N=C2/CCCc3ccccc32)cc(OC)c1OC,60,i,i,i
COC(=O)c1ccccc1NC(=O)COc1ccccc1C(N)=O,i,i,i,i
CCCC(=O)NC(=S)Nc1cccc([N+](=O)[O-])c1,i,i,i,i
Oc1ccc(Br)cc1/C=N\Nc1nc2ccccc2[nH]1,64.7,i,i,i
O=C(Nc1ccc2oc(-c3ccc4ccccc4c3)nc2c1)c1cccc(Cl)c1Cl,i,i,1.9,i
COc1cc(OC)c(-c2c3cc(O)c(=O)cc-3oc3cc(O)c(O)cc23)cc1OC,i,110,i,i
COc1ccccc1NC(=O)CSc1nnc(-c2ccccn2)n1-c1ccccc1OC,42,i,i,i
N#Cc1ccsc1NC(=O)CNC(c1ccccc1)c1ccccc1,i,i,i,i
SMILES,TEAD-YAP inh,MITF inh,FBW7 act,GPR151 activ
Cc1onc(-c2ccccc2Cl)c1C(=O)NCCC12CC3CC(CC(C3)C1)C2,i,i,i,i
O=C(O)CCCCCN1C(=O)/C(=C\c2ccccn2)SC1=S,i,i,1.9,i
CCc1ccc(NC(=O)Cn2c(=O)n(CCCCC(=O)NC(C)C)c(=O)c3ccccc32)cc1,i,i,i,i
CCCCC(=O)NC(c1ccc(N(CC)CC)cc1)c1ccc2cccnc2c1O (stereo not given),i,i,i,i
O=C(CSc1n[nH]c(-c2ccncc2)n1)c1ccc(F)cc1,i,i,i,i
CCCCCOc1ccc(NC(=O)CSc2cccc3cccnc23)cc1,37,i,i,i
CCOC(=O)c1c(-c2ccc(OC)cc2)csc1NC(=O)CSc1ncn[nH]1,34.5,i,i,i
COc1cccc(-c2csc(N3CCN(CC(=O)Nc4ccc(F)cc4)CC3)n2)c1,i,i,i,i
CCOC(=O)C1=C(C)OC(N)=C(C#N)C1c1ccc(OC)c(OC)c1 (stereo not given),i,i,i,i
Cc1cc2nc(-c3ccc(C)c(N)c3)oc2cc1C,35.7,i,i,i
N=C1c2ccccc2CN1CC(=O)c1ccc2c(c1)OCCO2,77.5,i,i,i
COC(=O)c1ccc2c(c1)C(=O)/C(=C/c1cc(OC)c(OC)c(OC)c1)O2,i,i,i,i
O=C(N/N=C/c1c2ccccc2cc2ccccc12)C(=O)NC1CC1,57,i,i,i
CCc1ccc(C2=CC(c3cc(OC)c(OC)c(OC)c3)n3ncnc3N2)cc1 (stereo not given),65,i,i,i
Fc1ccc(-c2cc3c(nn2)Nc2ccccc2N3)cc1,85.7,i,i,i
